Screening results deposited in PubChem BioAssay by National Center for Advancing Translational Sciences (NCATS).
Hits are enriched below; roughly 7.9% of the tested compounds scored in any of these assays.
MCF10A rereplic: DNA re-replication induction in MCF 10a cells | MCF 10A DNA re-replication, Hoechst nuclear intensity, 48 h | Potency, µM (top dose mostly 46.1 µM), hits mostly activators | 2.9% of 350,000 active; note: nearly all actives have a fitted effect of over 50% in size
KB-V1 MDR tox: KB-V1 MDR subline cytotoxicity. KB-V1 MDR cells viability, CellTiter-Glo, 72 h. Potency, µM (doses to about 46.1 µM), actives largely listed as cytotoxic. 3.4% of 400,000 active. AID 1347076; note: nearly all actives have a fitted effect of over 60% in size
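Cells of the MDR subline KB-V1 are plated, dosed with compound at multiple concentrations, and incubated 72 h at 37 degrees C; CellTiter-Glo is then added and luminescence read after 10 min.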
SW480 rerep: induces DNA re-replication in SW480 colon adenocarcinoma cells; SW480 DNA re-replication, Hoechst DNA content imaging, 48 h; Potency, µM (highest dose often 46.1 µM), usual class: activators; 1.8% of 340,000 active; AID 624297; note: nearly all actives have a fitted effect of over 55% in size
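Readout is total intensity of Hoechst-stained nuclei, excited at 405 nm and collected at 500-530 nm. Compound treatment lasted 48 hr at 37 C in 5% CO2 before staining.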
HT1080NT lethal: kills 2HG-producing HT-1080-NT fibrosarcoma cells | HT-1080-NT fibrosarcoma viability, CellTiter-Glo ATP luminescence, 48 h | Potency, µM (doses to about 46.1 µM), actives largely listed as cytotoxic | 1.6% of 360,000 active | AID 686970;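 note: NT is the 2HG producing partner of a matched IDH1 knockdown line; nearly all actives have a fitted effect of over 55% in size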
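750 cells/well, RPMI + 5% FBS; 2 h settle, compound pin-transfer, 48 h at 37 degrees C. CellTiter-Glo 10 min RT, luminescence. Normalized to DMSO and media-only wells.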
HT1080 IDH1KD tx: toxicity to HT-1080 IDH1 knockdown cells (counter line) | HT-1080 IDH1 knockdown viability, ATP luminescence, 48 h | Potency, µM (highest dose often 46.1 µM), hits mostly cytotoxic | 2% of 360,000 active | AID 686971
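Cytotoxicity counter-line: IDH1KD HT-1080, 48 h, CellTiter-Glo. Curves classed by r2, magnitude and activity.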
KB-3-1 tox: KB-3-1 parental cell cytotoxicity | KB-3-1 viability, CellTiter-Glo ATP luminescence, 72 h | Potency, µM (titrated, usually from 46.1 µM), most hits filed as cytotoxic | 1.4% of 400,000 active; note: nearly all actives have a fitted effect of over 60% in size
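72 h, 37 °C compound treatment of KB-3-1 parental cells; CellTiter-Glo added, 10 min, luminescence read. Data corrected against DMSO-only plates and normalized before curve fitting.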
Numbers stand for hits; n = inactive; u = inconclusive; x = not tested or not shown; ! = a repeat was not active; [ ] = dose if it differs, or a comment. Calls come from the whole dose curve; as a rule, active = well fitted curve in the direction sought with a large enough effect; inconclusive = small, poorly fitted or top-dose-only effect, or another doubt; inactive = no such curve, though single readings can be large; an effect the other way counts as inactive or inconclusive.

SMILES	MCF10A rereplic	KB-V1 MDR tox	SW480 rerep	HT1080NT lethal	HT1080 IDH1KD tx	KB-3-1 tox
O=C(COC(=O)c1ccc2[nH]c3c(c2c1)CCCC3)Nc1ccccc1	23µM	u	u	u	23µM	n
CC1CCC(NC(=O)CCS(=O)(=O)c2ccc3c(c2)oc(=O)n3C)CC1 (configuration not stated)	n	n	n	n	n	n
O=C(NCc1ccc(OC(F)(F)F)cc1)c1cccc2c1C(=O)c1ccc(N3CCCC3)cc1S2(=O)=O	n	n	n	u	n	n
CCc1nnc(NC(=O)c2nc(SCc3ccccc3F)ncc2Cl)s1	x	n	x	x	x	n
CCOC(=O)C(=O)c1c(-c2ccc(C)cc2)nc2ccccn12	u	n	n	n	n	n
CCCn1nnc(NC(=O)Cc2ccc(Cl)cc2)n1	8.2µM	n	n	n	n	u
Cc1ccc(-n2nc3cc(C)c(N)cc3n2)cc1	18µM	n	u	n	n	n
CCn1c(SCc2nc3ccccc3c(=O)[nH]2)nnc1C(C)NC(=O)c1ccccc1F (configuration not stated)	n	n	n	n	n	n
COc1c2c(c3c(c1OC)c(=O)c1ccccc1n3C)OCO2	n	13µM	n	n	n	n
Cc1ccccc1C1NC(=O)c2ccccc2O1 (configuration not stated)	n	n	n	n	n	n
Cn1cc(-c2nnnn2-c2ccccc2)c(=O)c2ccccc21	n	n	n	n	n	n
CSc1ccc(COC(=O)c2cc([N+](=O)[O-])ccc2N2CCOCC2)cc1	u	0.411µM	0.058µM	u	0.184µM	0.146µM
Cn1nnnc1Sc1ncnc2scc(-c3ccc(F)cc3)c12	u	u	10µM	u	21µM	8.2µM!
CCOc1ccc(NC(=O)c2sc3ccccc3c2Cl)cc1	x	n	x	x	x	n
CCCn1nc(C(=O)Nc2ccc3c(c2)OCO3)c2ccccc2c1=O	n	u	n	n	n	n
CC1(C(=O)NCCC(F)(F)F)Cc2c(-c3ccccc3)ccnc2O1 (configuration not stated)	x	20.6µM	x	n	u	u
N/C(Cc1cccs1)=N\OC(=O)COc1ccccc1	n	n	n	n	n	n
Cc1ccc(S(=O)(=O)N2CCCN(C)c3nc4ccccc4nc32)cc1	23.1µM	16.4µM	u	n	n	n
CCn1c(SCC(=O)N/N=C/C(C)=C\c2ccco2)nnc1-c1ccccc1	u	n	n	n	n	n
COc1ccc(/C(O)=C/c2nc3ccc(C(=O)NCCc4cccc(C)c4)cc3[nH]c2=O)cc1OC	u	n	u	n	n	10µM
COc1ccc(Nc2nc3ccccc3c(=O)s2)c(OC)c1	n	n	n	n	n	n
Cc1ccc(N(CC(=O)Nc2ccccc2-c2ccccc2)S(=O)(=O)c2ccccc2)cc1	u	23µM	n	n	n[9.24 µM]	n
C=CCOn1c(=O)c(-c2ccc(Br)cc2)[n+]([O-])c2ccccc21	u	n	n	n	n	n
CSc1nc(N)c(C(=O)NC2CCCCC2)s1	n	n	n	n	n	n
N/C(CCS(=O)(=O)c1ccc(Cl)cc1)=N\OC(=O)c1ccccc1C(F)(F)F	u	u	u	u	21µM	u
O=C(N/N=C\c1ccc([N+](=O)[O-])o1)c1cncc(Br)c1	u	u	n	20.6µM	16.4µM	u
O=c1cc(N2CCCCC2)c(-c2ccccc2)nn1Cc1ccc(Cl)cc1Cl	15µM	n	n	u	u	n
O=S(=O)(Nc1nc2ccccc2nc1N1CCc2ccccc2C1)c1ccc(Br)cc1	14.6µM	n	n	n	u	u
Cc1ccc(S(=O)(=O)CC(=O)Nc2nc3ccccc3s2)cc1	n	n	n	n	n	n
CN(C)C/C=C/C(O)(c1ccccc1)c1ccccc1	16µM	n	n	n	n	n
